For orientation: viability means a read-out of living cells in per cent, often relative to untreated cells.

Several values for one entry are separate records, joined by “and”; a condition that tells them apart may be missing. Identical values can stand only once. Activity calls are given as the source filed them. Cut-off read from the data, not from the text of the source, unless noted: active = parasite load remaining mostly below about 12% (no sharp cut-off); inactive = mostly above about 10%.

The record followed here is PubChem BioAssay.

Assay [1] can be described thus: compounds altering viability of human ES cells (AID 493140; call rule not given here;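 note: cells exposed to compounds for four days before counting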). The settings on record: human embryonic stem cell survival screen; stronger effect = higher value.
The nature of assay [2]: P. berghei load reduction in hepatocytes – cell-based, HepG2, luciferase luminescence, HepG2 viability, primary screen (AID 624349).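 Note: 100% = mean of DMSO negative control wells on the same plate.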 Conditions: P. berghei liver stage in HepG2, luciferase luminescence, concentration not given here; parasite load remaining: stronger effect = lower value; viability: measured here: HepG2 viability without parasites.
Assay [3] can be described thus: Wnt pathway potentiators raising nuclear beta-catenin – imaging, WNT3A-conditioned medium, mouse C2C12, NPC library, primary screen (AID 1117326; in the data active = nuclear beta-catenin stimulation mostly above about 4.2%, no sharp cut-off; inactive = mostly below about 10%). The settings on record: stronger effect = higher value.
Assay [4] in a line: stimulators of insulin release from INS-1E, primary screen, cell-based, 5 mM glucose, NPC library (AID 1117329;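 active = compound raises insulin release from rat beta cells at 5 mM glucose, no numeric limit stated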). Conditions: rat INS-1E insulin secretion, at 10 µM, stronger effect = higher value.
Assay [5] is described as follows: growth inhibition of GSK3B-pretreated HCT116 cells – cell-based, CellTiter-Glo, 0.2 to 20 µM (AID 1117336;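 active = compounds lowering colon cancer cell viability after pretreatment blocking the GSK3B kinase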). The settings on record: HCT116 viability after GSK3B inhibitor, at 20 µM, stronger effect = higher value. On the technique in general: Cellular ATP, detected with luciferase, serves as a proxy for viable cell number.
The nature of assay [6]: inhibition of endothelial tube formation, primary screen, imaging, VEGF stimulated, CD31 staining, tube area, NPC library (AID 1117340;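 active = compound that reduces growth-factor-driven endothelial tube area in a mixed cell culture, no cutoff stated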). The settings on record: VEGF-stimulated ADSC/ECFC co-culture, at 10 µM, stronger effect = higher value.
Assay [7] can be described thus: GLP1 release stimulators, primary, NCI-H716, NPC library (AID 1117341;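 active = compound raises GLP1 secretion from the human gut endocrine cells, with no numeric limit stated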). Conditions: NCI-H716 cells, at 10 µM, stronger effect = higher value.
Assay [8] in a line: HCT116 colon cancer cell growth inhibition, primary screen, CellTiter-Glo luminescence, NPC library (AID 1117342;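 active = compounds that lower survival of HCT116 colon cancer cells in the luminescence readout, no numeric limit stated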). The settings on record: at 20 µM (top of the series).
Assay [9] in a line: reduced SW480 viability measured with CellTiter-Glo, NPC library, primary (AID 1117343;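 active = compounds that lower viability of the colon cancer cells in the luminescence readout, with no numeric limit stated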). The settings on record: CellTiter-Glo luminescence; at 20 µM (top of the series) unless noted.
Assay [10] is described as follows: NPC library primary testing for decreased DLD-1 cell viability via CellTiter-Glo (AID 1117346;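 active = compounds that lower survival of DLD-1 colon cancer cells in the luminescence readout, no cutoff given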). Conditions: DLD-1 viability, CellTiter-Glo luminescence; at 20 µM (top of the series).
Assay [11] in a line: viability loss with induced miR-34 in A549 – imaging, A549 dox-inducible miR-34, nuclei and caspase counts, primary screen (AID 1347080;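 active = compounds whose cell count with miR-34 switched on is under 0.7 times the count with it off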). Conditions: A549 miR-34 inducible, Hoechst nuclei count, 48 h.
Assay [12] is described as follows: MELAS cybrid and Rieske KO viability enhancers – cell-based, MELAS cybrids, Rieske KO mouse fibroblasts, CellTiter-Glo, primary screen (AID 1508586;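 active = mean z-score across replicates of 1.96 or higher in either the MELAS or the Rieske mutant cell line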;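 note: z relative to plate mean and SD of compound and empty wells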). Conditions: low glucose.
Assay [13] in a line: galactose survival enhancers in mitochondrial complex I cybrids – cell-based, galactose medium, ATP luminescence, primary screen (AID 1645843;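 active = z-score of at least 1.8 in each of two replicates, scored against plate mean and spread of sample wells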;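 note: positive z means more ATP and so rescue of galactose-driven cybrid death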). The settings on record: complex I mutant cybrid cells, 72 h, stronger effect = higher value.
The mark [14] stands for this setting: stronger effect = lower value, cell number ratio, induced over uninduced.
The mark [15] stands for this setting: measured here: relative caspase fold change +Dox/-Dox.
The mark [16] stands for this setting: measured here: total cells with miR-34 induction, stronger effect = lower value.
Setting [17] is: measured here: total cells without miR-34 induction.
Where [18] appears, read: MELAS cybrid survival, CellTiter-Glo 48 h, stronger effect = higher value.
Where [19] appears, read: Rieske KO mouse fibroblast survival, CellTiter-Glo 72 h.

On to `NS(=O)(=O)c1cc(C(=O)O)cc(N2CCCC2)c1Oc1ccccc1`, for which, in assay [1], the survival is 11.5 (inactive). Moreover, the parasite load remaining in assay [2] is 67.6% (inactive). The viability in assay [2] is 80.6%. Besides, the nuclear beta-catenin stimulation in assay [3] (at 10 µM) was 0.5% (inactive); in assay [3] (stimulation, at 2 µM) it was -0.6%. Further, the insulin secretion stimulation in assay [4] was -1% (inactive). For the same compound, in [5], the viability decrease is -7.05% (inactive). Moreover, in assay [6], the tube area decrease is -7% (inactive). Also, the GLP1 secretion stimulation in [7] is 1.1% (inactive). For the same compound, the inhibition of viability in assay [8] is 6.7% (inactive). In addition, the viability decrease (inhibition) is -4.4% (inactive) in [9] and -15.4% (inactive) in assay [10]. Further, the figures for the fold change in [11] (setting [14]) and in assay [11] (setting [15]) were 0.92 (inactive) and 0.688, respectively. The cell count in assay [11] (setting [16]) came out at 8630; in assay [11] (setting [17]), 9380. The z-score in assay [12] (setting [18]) is -0.17 (inactive); in assay [12] (setting [19]) it was -0.69.
Regarding `CCCCc1cc2ccccc2c(OCCN(C)C)n1`, the survival in assay [1] is 4.17 (inactive). Further, in assay [2], the parasite load remaining was 105% (inactive) and 71.5% (inactive). The viability in assay [2] is 105% and 79.9%. Moreover, the nuclear beta-catenin stimulation was 0.2% (inactive) in assay [3] (at 10 µM) and -0.1% in assay [3] (stimulation, at 2 µM). The insulin secretion stimulation in assay [4] was 4.6% (inactive). In addition, the viability decrease in assay [5] is -84.3% (inactive). In [6], the tube area decrease is 15.9% (inactive). In addition, the GLP1 secretion stimulation in assay [7] is 3.1% (inactive). For the same compound, the inhibition of viability in assay [8] is 22.3% (inactive). Also, the viability decrease (inhibition) in assay [9] was 72.1% (active); in assay [10] it was -3.7% (inactive). Also, the fold change in [11] (setting [14]) is 0.931 (inactive); in [11] (setting [15]) it was 1.26. The cell count in assay [11] (setting [16]) is 6620; in assay [11] (setting [17]), 7110. In addition, the z-score in assay [12] (setting [18]) was 0.0733 (inactive); in assay [12] (setting [19]), 0.0128.
With `NS(=O)(=O)c1cc2c(cc1Cl)NC(CC1CCCC1)NS2(=O)=O` (stereo not given), the survival in assay [1] is 5.92 (inactive). For the same compound, the parasite load remaining in assay [2] is 80.8% (inactive). Besides, the viability in [2] was found to be 73%. Moreover, the nuclear beta-catenin stimulation in assay [3] (at 10 µM) was -0.9% (inactive); in [3] (stimulation, at 2 µM), -1.5%. Besides, the insulin secretion stimulation in assay [4] is 4.2% (inactive). Moreover, the viability decrease in assay [5] was 1% (inactive). Further, the tube area decrease in assay [6] is 35.3% (inactive). In addition, in [7], the GLP1 secretion stimulation was 3.4% (inactive). Also, the inhibition of viability in assay [8] was 1.1% (inactive). Further, the viability decrease (inhibition) in assay [9] was -15.3% (inactive); in assay [10], -0.6% (inactive). Moreover, the fold change in [11] (setting [14]) is 0.993 (inactive); in [11] (setting [15]), 0.594. The figures for the cell count in [11] (setting [16]) and in assay [11] (setting [17]) were 9530 and 9590, respectively. Further, the z-score in [12] (setting [18]) was 0.486 (inactive); in assay [12] (setting [19]), -0.891.
Take `CC(C(=O)O)c1ccc(C(=O)c2ccccc2)s1` (stereo not given): the survival in assay [1] is 11.3 (inactive). The parasite load remaining in [2] was 86.4% (inactive) and 106% (inactive). In assay [2], the viability was 112% and 75.4%. Further, the nuclear beta-catenin stimulation was 0.5% (inactive) in [3] (at 10 µM) and 0.1% in assay [3] (stimulation, at 2 µM). For the same compound, the insulin secretion stimulation in assay [4] was -2% (inactive). The viability decrease in assay [5] was 4.35% (inactive). The tube area decrease in assay [6] was 4% (inactive). Moreover, the GLP1 secretion stimulation in [7] was -4.7% (inactive). In addition, the inhibition of viability in assay [8] is 7.4% (inactive). Further, the viability decrease (inhibition) in assay [9] is 37.4% (inactive); in assay [10], 10.6% (inactive). Besides, the figures for the fold change in assay [11] (setting [14]) and in [11] (setting [15]) were 0.849 (inactive) and 1.29, respectively. The cell count amounted to 9200 in assay [11] (setting [16]) and 10800 in assay [11] (setting [17]). Moreover, the values for the z-score in assay [12] (setting [18]) and in [12] (setting [19]) were -0.736 (inactive) and -0.23, respectively.
`CCCCN1C[C@H](O)[C@@H](O)[C@H](O)[C@H]1CO`: the parasite load remaining in assay [2] was 45.7% (inactive). Moreover, the viability in [2] worked out at 77.5%. Further, the nuclear beta-catenin stimulation in assay [3] (at 10 µM) is 2.8% (inactive); in [3] (stimulation, at 2 µM), 0.2%. For the same compound, the insulin secretion stimulation in [4] was -1.2% (inactive). For the same compound, the viability decrease in [5] was -13.2% (inactive). For the same compound, in [6], the tube area decrease is 8.1% (inactive). Besides, the GLP1 secretion stimulation in assay [7] is -0.1% (inactive). Also, in assay [8], the inhibition of viability was -0.5% (inactive). For the same compound, the viability decrease (inhibition) in assay [9] was 23.4% (inactive); in assay [10], 3.5% (inactive). Moreover, the fold change in [11] (setting [14]) was 0.88 (inactive); in assay [11] (setting [15]), 0.958. The cell count came out at 9280 in [11] (setting [16]) and 10500 in assay [11] (setting [17]). Besides, the z-score in assay [12] (setting [18]) was 0.308 (inactive); in [12] (setting [19]), -0.247; in assay [13] it was 0.145 (inactive).
